# Screening results as filed in PubChem BioAssay.
# Anthrax LF prot: inhibitors of Bacillus anthracis lethal factor protease; P15917; multiplex microsphere protease cleavage assay, LF; inhibition, % at 10 µM; 0.12% of 360,000 active; AID 588501; note: plate controls were buffer without enzyme for full effect and enzyme alone for no effect
# BoNT A protease: blocks Botulinum neurotoxin A light chain protease | AID 588499 | inhibition, % at 10 µM | multiplex microsphere protease substrate cleavage, flow cytometry | 0.17% of 360,000 active; note: plate controls were buffer without enzyme for full effect and enzyme alone for no effect
# 3CLpro inhibitor: SARS-CoV 3CLpro protease inhibition; P0C6X7; AID 1706; inhibition, % at 6 µM; recombinant SARS-CoV 3CLpro, quenched FRET peptide cleavage; 0.14% of 290,000 active; in the data active = inhibition above about 12%
# Autofluor counter: counter-screen for toxin protease inhibitors: compound fluorescence. 3.1% of 360,000 active. compound autofluorescence counterscreen, microsphere flow cytometry; active compounds read high. fluorescence intensity (test concentration not listed); in the data active = fluorescence intensity above about 16000; inconclusive = no clear call, values can overlap the other calls
# CCHF vOTU inh-1: CCHFV vOTU protease inhibition; inhibition, % at 11.5 µM; AID 651958; Pep-AMC fluorescence; 0.55% of 370,000 active; in the data active = inhibition above about 30%; note: 0% = vehicle wells with enzyme and 100% = no enzyme wells
# BoNT F protease: BoNT F light chain protease inhibition; Multiplex microsphere protease cleavage assay, flow cytometry; inhibition, % at 10 µM; 0.22% of 360,000 active; AID 588497; in the data active = inhibition above about 35%, passing the limit was not always enough; inconclusive = no clear call, values can overlap the other calls; note: plate controls were buffer without enzyme for full effect and enzyme alone for no effect
# CCHF vOTU inh-2: confirmation of CCHF virus vOTU protease inhibitors; shares compounds with CCHF vOTU inh-1; 17% of 1,900 active; inhibition, % at 11.5 µM; Recombinant CCHFV vOTU, Pep-AMC fluorescence; AID 686976; in the data active = inhibition above about 30%
# Active calls of the source: *; ? = inconclusive; . = no result shown. Hits are enriched below; roughly 3.9% of the tested compounds scored in any of these assays. Cut-off read from the data, not from the text of the source, unless noted: active = inhibition above about 30%; inconclusive = no clear call, values can overlap the other calls; inactive = below that.
SMILES,Anthrax LF prot,BoNT A protease,3CLpro inhibitor,Autofluor counter,CCHF vOTU inh-1,BoNT F protease,CCHF vOTU inh-2
CC(=O)N(C1=C(Cl)C(=O)c2ccccc2C1=O)C1CCCCC1,-6,-2,0,3650,100*,-4,98*
CNc1ccc(Br)cc(C(=O)/C=C/c2ccc(OC)cc2)c1=O,9,28,0,2252,36*,2,-5
CCCCCCCCN1C(=O)[C@@H](CC(=O)NCCC(C)C)C[C@@]2(C(=O)OC)C1=C[C@H](C(C)C)O[C@@H]2C1CC1,.,.,.,.,35*,.,17
CCCCOc1ccc(C(=O)N/C(=C/C=C/c2ccccc2)C(=O)NC)cc1,-4,0,-3,1997,31*,-1,-3
NC(=O)C1CCN(C2=C(NS(=O)(=O)c3ccc(Br)cc3)C(=O)c3ccccc3C2=O)CC1,-2,2,6,5447,39*,7,-2
CC1Cc2nc(SCC(=O)NCc3ccco3)n(-c3ccccc3)c(=O)c2S1 (stereo not drawn),1,0,0,5180,30*,5,0
O=S(=O)(Nc1cc(Sc2cccc3cccnc23)c(O)c2ccccc12)c1ccccc1,.,.,9,.,40*,.,-3
O=C(O)c1cccc(-n2cccc2/C=C2\NC(=O)N(Cc3ccc(F)cc3)C2=O)c1,-1,0,4,2120,9,2,.
COc1cc(C(=O)NCC(=O)OCc2ccccc2Cl)cc(OC)c1OC,7,0,1,4527,0,-5,.
Cc1nn(-c2ccc(F)cc2)c(C)c1NS(=O)(=O)c1ccc(Cl)cc1,-1,1,-2,4059,30*,10,-9
CCCc1cc(=O)oc2cc(C)cc(OC(C)C(=O)NCc3cccnc3)c12 (stereo not drawn),-2,0,-2,5525,-28,7,.
Cc1ccc(NC(=O)N2CCCC(c3ccccc3)C2)cc1 (stereo not drawn),13,-1,1,3817,19,-41,.
FC(F)(F)C1=Nc2cccc3cccc(c23)N1,0,1,.,5368,41*,3,17
O=C(NCCCSc1ccccc1)c1cnc(Cl)c(Cl)c1,9,-1,1,3581,12,12,.
CCOc1ccc(/C=C2\SC(=S)N(NS(=O)(=O)c3ccccc3)C2=O)cc1OC,-1,-1,10,3839,41*,-4,10
CN1CCN(CC(=O)n2c3c(c4ccccc42)CCCC3)CC1,-3,0,3,7905,45*,-10,-1
CC1(C(=O)O)CCC(C(=O)Nc2ccc(F)cc2)C1(C)C (stereo not drawn),16,2,-1,3334,7,2,.
CCC(=NCC1CCCO1)c1c(O)n(Cc2ccccc2)c(=O)[nH]c1=O (stereo not drawn),-1,1,1,15866,33*,0,-5
O=[N+]([O-])c1c(Nc2ccccn2)cc(Cl)c2nonc12,-16,0,3,4461,113*,-18,94*
COc1ccccc1N1CCN(C(=O)c2cc3c(=O)n4cccc(C)c4nc3s2)CC1,2,6,7,3974,-31,8,.
CCCCn1nnnc1C(c1cc2ccccc2o1)N1CCCN(C(=O)OC(C)(C)C)CC1 (stereo not drawn),2,0,.,6284,12,4,.
CCOc1cccc(CNc2ccc(O)cc2)c1OCc1ccc(Cl)cc1Cl,-4,0,3,2437,49*,-17,7
COc1ccc(OC)c(/C=N/Nc2nncn2/N=C/c2cc(OC)ccc2OC)c1,-2,0,2,2100,32*,-10,-15
COc1cc(/C=N/Nc2nncn2/N=C/c2ccc(O)c(OC)c2)ccc1O,-2,-1,6,2602,100*,0,-13
COCCn1c(SCC(=O)NCC2CCCO2)nc2c(c1=O)SC(C)C2 (stereo not drawn),1,0,-1,5497,32*,-2,-10
SMILES,Anthrax LF prot,BoNT A protease,3CLpro inhibitor,Autofluor counter,CCHF vOTU inh-1,BoNT F protease,CCHF vOTU inh-2
CCc1ccc(CN(C)C(=O)c2cc(COc3cc(C)c(Cl)c(C)c3)on2)nc1,-2,1,5,5238,30*,1,-6
Cc1ccccc1-n1nc2c(c1NC(=O)COc1ccc(Cl)cc1)CS(=O)C2 (stereo not drawn),-3,0,-1,5267,-2,-12,.
O=C(Nc1nc2c(s1)CCCC2)c1cccs1,-1,0,-2,4039,16,3,.
COc1ccc(CNC(=O)C(CC(C)C)NC(=O)c2ccccc2C)cc1 (stereo not drawn),-3,-1,2,3607,-8,-10,.
Cc1cc(C(=O)CSc2nnc(-c3ccncc3)n2-c2ccccc2)c(C)n1C,-21,0,1,5848,0,-5,.
Cc1oc2c(c1C(=O)NCc1ccccc1)CCCC2,-1,-1,1,9873,-20,-23,.
CCSc1cnn(-c2ccccc2)c(=O)c1SCC,-2,0,-2,10919,-8,-1,.
Cc1ccc(C=Nc2ccc(N(C)C)cc2)o1,-21,0,4,9565,33*,-79,-4
O=C(Nc1nnc(-c2cccnc2)s1)c1cnc2ccccc2c1,.,.,.,.,2,.,.
Cc1ccc(S(=O)(=O)N2[C@@H](c3ccc(Cl)c(Cl)c3)C(C(=O)O)=C[C@H]2CC2CCCC2)cc1,-2,0,.,3836,34*,-1,18
Cc1c(C)n(Cc2ccc(-c3ccccc3C(=O)O)cc2)c2ccc(C(=O)N[C@@H](C)c3ccc([N+](=O)[O-])cc3)cc12,.,.,.,.,42*,.,9
CCCc1cc(-c2ccc(O)c(OCC)c2)c(C#N)c(N)n1,3,0,3,3137,39*,-18,4
CC(C)CC(NC(=O)C(Cc1ccc(OCc2ccccc2)cc1)NC(=O)OC(C)(C)C)C(N)=O (stereo not drawn),1,-1,0,4891,32*,-1,-12
O=C(COc1ccc(F)cc1)NCCNC(=O)COc1ccc(F)cc1,1,0,.,3344,-2,-3,.
CNCc1ccccc1Sc1cccc(O)c1,-1,0,3,2034,15,2,.
Cc1oc2c(cc(NS(=O)(=O)c3ccc(F)cc3)c3ccccc32)c1C(=O)O,16,0,8,4051,30*,-7,-10
CC1=C(SCc2ccccc2)C(=O)c2ccccc2C1=O,-2,0,.,4317,104*,-18,87*
CCOC(=O)[C@@]12CN(C(=O)OC(C)(C)C)CC=C1N(Cc1ccc(OC)cc1)C(=O)[C@H]2CC(=O)NCc1cccs1,.,.,.,.,10,.,.
Cc1ccc(S(=O)(=O)/N=C2/NC(=O)/C(=C/c3cc([N+](=O)[O-])ccc3O)S2)cc1,1,1,7,5997,43*,1,11
Nc1nc(SCC(=O)NCc2ccc3c(c2)OCO3)n[nH]1,-4,0,0,3509,-1,3,.
